This is a sample that favours compounds with a hit; in the whole collection about 4.3% have one here.
ADAM17 inh = ADAM17 inhibitors, primary screen, biochemical, QFRET; Disintegrin and metalloproteinase domain-containing protein 17 (Homo sapiens), P78536; recombinant ADAM17, EDANS/DABCYL FRET peptide cleavage; inhibition, % at 6.95 µM; 370,000 compounds, 0.83% hits; AID 720648, 2013;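 active = inhibition above the mean of compounds lying between control limits plus 3 SD, set per campaign, cut at about 8.5% in these data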;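 also: 0% = DMSO-only wells as the low control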
NR3A LBD binder = binders of NR3A ligand-binding domain, primary screen, biophysical, differential scanning fluorimetry, uHTS; Tm shift relative to glycine control, % at 25 µM; 340,000 compounds, 2.5% hits; NR3A LBD differential scanning fluorimetry, Tm shift; 0% = protein alone, 100% = glycine-bound protein; Glutamate receptor ionotropic, NMDA 3A (GRIN3A) ligand-binding domain;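 active = melting temperature shift of at least 10% of the positive control shift, at one fixed dose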
sPLA2-III inh = human group III sPLA2 inhibitors, primary screen, biochemical, QFRET, BODIPY PC-A2 liposome substrate; 370,000 compounds, 0.56% hits; QFRET BODIPY PC-A2 liposome hydrolysis, fluorescence; inhibition, % at 12.2 µM;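 active = inhibition above mean plus 3 SD of compounds lying within the high and low control bounds, cut at about 19% in these data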;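 also: 0% = median of test compound wells and 100% = no enzyme DMSO wells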
ADAM10 inh = human ADAM10 inhibitors, primary screen, biochemical, QFRET, HTS | recombinant ADAM10, EDANS/DABCYL FRET peptide cleavage, 3 h | inhibition, % at 7 µM | 370,000 compounds, 0.62% hits | Disintegrin and metalloproteinase domain-containing protein 10 (Homo sapiens), O14672;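 active = inhibition above a per-campaign cutoff equal to the mean of compounds falling between control-based bounds plus 3 SD, cut at about 20% in these data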;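 also: 0% = DMSO wells while the 100% control is not disclosed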
Target sequence (O14672 214-748 limits assumed): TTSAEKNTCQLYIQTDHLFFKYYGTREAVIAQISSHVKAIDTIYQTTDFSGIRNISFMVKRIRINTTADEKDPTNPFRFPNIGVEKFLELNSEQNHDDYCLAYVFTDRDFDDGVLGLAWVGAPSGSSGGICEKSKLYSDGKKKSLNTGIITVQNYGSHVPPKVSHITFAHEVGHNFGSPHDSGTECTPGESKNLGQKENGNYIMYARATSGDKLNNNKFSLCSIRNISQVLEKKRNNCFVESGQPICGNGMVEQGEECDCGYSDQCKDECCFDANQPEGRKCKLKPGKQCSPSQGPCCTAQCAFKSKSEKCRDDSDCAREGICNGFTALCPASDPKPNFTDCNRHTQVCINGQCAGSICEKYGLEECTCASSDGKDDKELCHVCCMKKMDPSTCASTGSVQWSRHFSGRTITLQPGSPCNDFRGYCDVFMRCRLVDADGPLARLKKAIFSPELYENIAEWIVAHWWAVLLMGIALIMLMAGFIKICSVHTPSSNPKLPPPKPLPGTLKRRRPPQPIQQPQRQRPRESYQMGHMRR
FAS TE block = FAS thioesterase domain inhibitors, primary screen, biochemical, fluorescence intensity, uHTS; 360,000 compounds, 0.67% hits; inhibition, % at 15 µM; recombinant FAS-TE, OMFH fluorogenic substrate, fluorescence endpoint; Fatty acid synthase (Homo sapiens), P49327;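 active = compounds whose normalised, plate-corrected inhibition of enzyme fluorescence in the single-dose primary screen is 50% or more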;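 also: 0% = DMSO with enzyme and 100% = substrate without enzyme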
FAS-TE inh conf = FAS thioesterase domain inhibitors, confirmation, biochemical, fluorescence intensity, single concentration; inhibition, % at 15 µM; recombinant FAS-TE, OMFH fluorogenic substrate; 2,300 compounds, 45% hits; shares compounds with FAS TE block; AID 624325, 2012;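 active = compounds inhibiting the enzyme by at least 50% at 15 µM in any one of the replicates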;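 also: 0% = enzyme with DMSO only and 100% = wells lacking enzyme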
Numbers without * were called inactive.

`Cc1ccc2cc3cc(C(=O)N4CC(C)CC(C)C4)oc3nc2c1` (configuration not stated) gave ADAM17 inh -1, NR3A LBD binder 2, sPLA2-III inh -9, ADAM10 inh -17, FAS TE block 82* and FAS-TE inh conf 42.
Screening O=C(CN1C(=O)c2cccc([N+](=O)[O-])c2C1=O)N1CCc2ccccc2C1 returned ADAM17 inh 0, sPLA2-III inh -2, ADAM10 inh 3, FAS TE block 59* and FAS-TE inh conf 65*.
O=C1C=C(c2ccc(-c3ccccc3)cc2)C[C@@H](c2ccc(Cl)cc2)C1 was read as ADAM17 inh -4, NR3A LBD binder 1, sPLA2-III inh 5, ADAM10 inh -13 and FAS TE block 29.
`O=S(=O)(c1ccc(-c2csc(-c3cccnc3)n2)cc1)N1CCOCC1` gave ADAM17 inh -1, NR3A LBD binder -6, sPLA2-III inh -5, ADAM10 inh -11, FAS TE block 79* and FAS-TE inh conf 82*.
For COc1ccc(-c2cc(C)no2)cc1S(=O)(=O)N1CCN(c2ccc([N+](=O)[O-])cc2)CC1 the results were ADAM17 inh 1, NR3A LBD binder -1, sPLA2-III inh 1, ADAM10 inh -3, FAS TE block 50* and FAS-TE inh conf 32.
`CCOC(=O)[C@]12Cc3c(cc(OC)c(OC)c3OC)[C@H]1N(C1CCCCC1)C(=O)c1cc(OC)ccc12` gave ADAM17 inh -2, sPLA2-III inh -1, ADAM10 inh -8, FAS TE block 50* and FAS-TE inh conf 38.
For CCCCCCCCN1C(=O)[C@@H](CC(=O)N2CCC(c3ccccc3)CC2)C[C@@]2(C(=O)OC)C1=C[C@H](COCc1ccccc1)O[C@@H]2C the results were ADAM17 inh 0, sPLA2-III inh -14 and ADAM10 inh 8.
`C=CCOC(=O)C1=C(C)N=C2SCCC(=O)N2C1c1ccc(OC(=O)c2ccco2)cc1` (configuration not stated) gave ADAM17 inh 0, NR3A LBD binder 2, sPLA2-III inh 0, ADAM10 inh -6 and FAS TE block 16.
COC(=O)[C@]12C[C@H](CC(=O)N3CCOCC3)C(=O)N(CCc3ccc(OC)c(OC)c3)C1=C[C@H](C(C)C)O[C@@H]2C1CC1 was read as ADAM17 inh -1, sPLA2-III inh -3 and ADAM10 inh 4.
For COC(=O)c1cc(C(=O)OCC(=O)NCc2cccs2)cc([N+](=O)[O-])c1 the results were ADAM17 inh -5, NR3A LBD binder 0, sPLA2-III inh -1, ADAM10 inh -2, FAS TE block 64* and FAS-TE inh conf 45.
O=C1OCCN1C(=O)[C@H]1[C@H](c2ccc(Cl)cc2)C(c2ccccc2)=NN1c1ccc(Br)cc1 was read as ADAM17 inh -243, NR3A LBD binder 15*, sPLA2-III inh -21, ADAM10 inh inactive, FAS TE block 81* and FAS-TE inh conf 39.
COc1ccc(-c2nn(-c3ccccc3)cc2/C=C/C(=O)O)cc1[N+](=O)[O-] was read as ADAM17 inh -6, NR3A LBD binder 0, sPLA2-III inh -6, ADAM10 inh -8, FAS TE block 53* and FAS-TE inh conf 62*.
Screening C=CCn1c(SCC(=O)Nc2cccnc2Cl)nnc1-c1ccc(Cl)cc1 returned ADAM17 inh -5, NR3A LBD binder -1, sPLA2-III inh 11, ADAM10 inh -4 and FAS TE block -3.
For CCc1nc2c(OCc3ccc(Cl)cc3Cl)cccn2c1N(C=O)Cc1ccc(OC)cc1 the results were ADAM17 inh 1, sPLA2-III inh 1, ADAM10 inh -11, FAS TE block 78* and FAS-TE inh conf 62*.
Screening O=C(Nc1nnc(-c2ccccc2Cl)s1)C1CCN(S(=O)(=O)c2ccc(Cl)cc2)CC1 returned ADAM17 inh 1, NR3A LBD binder -2, sPLA2-III inh -3, ADAM10 inh 4, FAS TE block 72* and FAS-TE inh conf 9.
Screening Cc1noc(C)c1C(=O)N1CCC2(CC1)Oc1ccc(F)cc1C(=O)C21CC(c2ccc(Cl)cc2)=NO1 (configuration not stated) returned ADAM17 inh 6, NR3A LBD binder 0, sPLA2-III inh -9, ADAM10 inh 12, FAS TE block 94* and FAS-TE inh conf 22.
COc1cc(CN(C)c2ccc(S(=O)(=O)N3CCCC3)cn2)ccc1OC(F)F was read as ADAM17 inh -3, NR3A LBD binder 0, sPLA2-III inh -1, ADAM10 inh 3, FAS TE block 68* and FAS-TE inh conf 22.
For O=C(COc1ccccc1)OCC(=O)c1c[nH]c2ccccc12 the results were ADAM17 inh -5, NR3A LBD binder 9, sPLA2-III inh -15, ADAM10 inh 3 and FAS TE block 6.
`O=C(Nc1cccc(Cl)c1)NN(c1ccccc1)C1CCS(=O)(=O)C1` (configuration not stated) gave ADAM17 inh -2, sPLA2-III inh -5 and ADAM10 inh -7.
Screening CN(Cc1ccccc1)C(=S)NC(=O)C1CCCCC1 returned ADAM17 inh 4, NR3A LBD binder -2, sPLA2-III inh 11, ADAM10 inh 5 and FAS TE block 0.
Screening COc1ccc(C[N+]2=C(N)NC3=C(C)Cn4c(=O)n(-c5ccccc5)c(=O)n4C3C2)c(OC)c1 (configuration not stated) returned ADAM17 inh -7, sPLA2-III inh 9 and ADAM10 inh -17.
COP(=O)(O)C[C@@H]1CCc2cc(C)cc([C@H](CC(C)C)NC(=O)OCc3ccccc3)c2O1 was read as ADAM17 inh -25, sPLA2-III inh -12 and ADAM10 inh -75.
`O=C(Nc1ccc(Nc2ccccc2)cc1)c1cc([N+](=O)[O-])ccc1Cl` gave ADAM17 inh 6, NR3A LBD binder 4, sPLA2-III inh -2, ADAM10 inh 9, FAS TE block 59* and FAS-TE inh conf 49*.
Screening Cc1ccccc1-n1c(=O)/c(=C\c2ccco2)s/c1=C(/C#N)C(=O)Nc1ccccc1 returned ADAM17 inh 1, NR3A LBD binder 2, sPLA2-III inh -2, ADAM10 inh 6, FAS TE block 62* and FAS-TE inh conf 18.
For CC(=O)Nc1cccc(-c2csc(C(C)(O)c3ccccc3)n2)c1 (configuration not stated) the results were ADAM17 inh -2, sPLA2-III inh -12, ADAM10 inh -5 and FAS TE block -3.

Source: PubChem BioAssay (several laboratories)
